Source: paper PMC4081100, “A DNA-binding-site landscape and regulatory network analysis for NAC transcription factors in Arabidopsis thaliana”

Key:
Test in all cases: universal protein binding microarray (PBM); transcription factors of Arabidopsis thaliana; high values mean tight binding
GST-ANAC092(1-176) = molecular target: T1, GST-ANAC092(1-176) (Arabidopsis thaliana, UniProt Q9FKA0 1-176); details: protein: recombinant; tags: GST; chain copies: 2; dsDNA, one strand shown
T1 sequence: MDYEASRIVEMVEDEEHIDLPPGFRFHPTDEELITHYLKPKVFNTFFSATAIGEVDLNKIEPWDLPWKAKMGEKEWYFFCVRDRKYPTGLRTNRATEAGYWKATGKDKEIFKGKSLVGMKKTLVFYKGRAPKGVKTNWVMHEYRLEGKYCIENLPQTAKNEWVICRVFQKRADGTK
Method in brief: (§1)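 GST-tagged proteins (NAC-domain, full-length or DNA-binding-domain) were induced in cells, with zinc acetate supplied for zinc-finger proteins, then purified on glutathione–Sepharose 4B. Each was tested in duplicate at 200 to 500 nM final on custom all-10-mer Agilent 4 × 180K arrays rendered double-stranded by primer extension. The binding value is the normalised enrichment score (E-score) across gapped and ungapped 8-mers.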

GST-ANAC019 NAC domain = molecular target: T2, GST-ANAC019 NAC domain (Arabidopsis thaliana, UniProt Q9C932 14-162); details: protein: recombinant; tags: GST; chain copies: 2; dsDNA, one strand shown
T2 sequence: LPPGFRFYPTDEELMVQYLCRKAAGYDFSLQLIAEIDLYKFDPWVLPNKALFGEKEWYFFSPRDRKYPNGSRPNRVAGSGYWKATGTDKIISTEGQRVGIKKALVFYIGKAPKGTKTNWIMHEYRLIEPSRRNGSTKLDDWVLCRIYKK
Method in brief: as §1

GST-ANAC055(1-171) = molecular target: T3, GST-ANAC055(1-171) (Arabidopsis thaliana, UniProt Q9LDY8 1-171); details: protein: recombinant; tags: GST; chain copies: 2; dsDNA, one strand shown
T3 sequence: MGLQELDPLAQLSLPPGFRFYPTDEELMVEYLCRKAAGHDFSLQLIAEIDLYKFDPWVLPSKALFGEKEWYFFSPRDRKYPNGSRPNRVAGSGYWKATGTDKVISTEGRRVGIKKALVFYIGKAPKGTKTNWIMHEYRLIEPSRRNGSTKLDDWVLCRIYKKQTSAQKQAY
Method in brief: as §1

GST-ATAF1 NAC domain = molecular target: T4, GST-ATAF1 NAC domain (Arabidopsis thaliana, UniProt Q39013 7-158); details: protein: recombinant; tags: GST; chain copies: 2; dsDNA, one strand shown
T4 sequence: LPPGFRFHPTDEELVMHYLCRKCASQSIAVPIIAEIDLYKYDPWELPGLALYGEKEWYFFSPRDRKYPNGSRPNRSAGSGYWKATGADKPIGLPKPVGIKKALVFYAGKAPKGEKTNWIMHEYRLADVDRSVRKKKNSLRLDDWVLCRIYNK
Method in brief: as §1

[1] = molecular target: T5, GST-ANAC092(1-285) full length (Arabidopsis thaliana, UniProt Q9FKA0 1-285); details: protein: recombinant; tags: GST; chain copies: 2; dsDNA, one strand shown
T5 sequence: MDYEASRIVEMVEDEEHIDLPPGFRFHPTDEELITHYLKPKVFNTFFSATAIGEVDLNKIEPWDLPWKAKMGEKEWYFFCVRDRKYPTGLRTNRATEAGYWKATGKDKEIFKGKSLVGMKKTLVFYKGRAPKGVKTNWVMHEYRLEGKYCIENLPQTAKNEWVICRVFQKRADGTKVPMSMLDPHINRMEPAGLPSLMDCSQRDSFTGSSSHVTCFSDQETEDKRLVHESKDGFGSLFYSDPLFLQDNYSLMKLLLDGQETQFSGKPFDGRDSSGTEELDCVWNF
Method in brief: as §1

GST-NAP(1-166) = molecular target: T6, GST-NAP(1-166) (Arabidopsis thaliana, UniProt O49255 1-166); details: protein: recombinant; tags: GST; chain copies: 2; dsDNA, one strand shown
T6 sequence: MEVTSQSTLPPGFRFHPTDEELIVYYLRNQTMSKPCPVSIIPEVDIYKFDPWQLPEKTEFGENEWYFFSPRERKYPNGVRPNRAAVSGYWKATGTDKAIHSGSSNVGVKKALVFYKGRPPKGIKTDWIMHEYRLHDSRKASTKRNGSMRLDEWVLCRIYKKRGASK
Method in brief: as §1

GST-NST2(1-184) = molecular target: T7, GST-NST2(1-184) (Arabidopsis thaliana, UniProt Q9M274 1-184); details: protein: recombinant; tags: GST; chain copies: 2; dsDNA, one strand shown
T7 sequence: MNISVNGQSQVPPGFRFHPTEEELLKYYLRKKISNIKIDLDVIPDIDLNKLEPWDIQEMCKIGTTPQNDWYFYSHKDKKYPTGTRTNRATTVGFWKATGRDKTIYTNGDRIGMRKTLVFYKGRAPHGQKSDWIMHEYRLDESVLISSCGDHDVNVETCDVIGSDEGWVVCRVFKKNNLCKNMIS
Method in brief: as §1

GST-SND1(1-203) = molecular target: T8, GST-SND1(1-203) (Arabidopsis thaliana, UniProt Q9LPI7 1-203); details: protein: recombinant; tags: GST; chain copies: 2; dsDNA, one strand shown
T8 sequence: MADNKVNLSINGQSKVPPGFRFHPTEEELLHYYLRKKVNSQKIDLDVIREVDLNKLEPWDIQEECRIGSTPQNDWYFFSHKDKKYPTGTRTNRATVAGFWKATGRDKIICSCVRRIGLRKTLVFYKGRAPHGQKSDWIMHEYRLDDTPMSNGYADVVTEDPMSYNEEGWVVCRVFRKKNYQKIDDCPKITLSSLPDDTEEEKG
Method in brief: as §1

GST-VND3 NAC domain = molecular target: T9, GST-VND3 NAC domain (Arabidopsis thaliana, UniProt Q9FH59 12-162); details: protein: recombinant; tags: GST; chain copies: 2; dsDNA, one strand shown
T9 sequence: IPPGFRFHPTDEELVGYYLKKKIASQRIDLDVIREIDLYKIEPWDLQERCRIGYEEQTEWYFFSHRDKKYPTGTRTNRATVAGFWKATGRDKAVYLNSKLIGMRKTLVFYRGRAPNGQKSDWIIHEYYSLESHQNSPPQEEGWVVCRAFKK
Method in brief: as §1

GST-VND7 NAC domain = molecular target: T10, GST-VND7 NAC domain (Arabidopsis thaliana, UniProt Q9C8W9 9-158); details: protein: recombinant; tags: GST; chain copies: 2; dsDNA, one strand shown
T10 sequence: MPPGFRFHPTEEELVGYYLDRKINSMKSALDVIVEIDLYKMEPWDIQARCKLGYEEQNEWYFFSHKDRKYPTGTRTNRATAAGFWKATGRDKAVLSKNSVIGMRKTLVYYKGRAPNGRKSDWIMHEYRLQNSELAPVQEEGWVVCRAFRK
Method in brief: as §1

GST-WRKY1(266-371) = GST-WRKY1(266-371) (Arabidopsis thaliana, UniProt Q9SI37 266-371); details: protein: recombinant; tags: GST; dsDNA, one strand shown
Method in brief: as §1

GST-NTL6(1-168) = GST-NTL6(1-168) (Arabidopsis thaliana, UniProt Q9SCK6 1-168); details: protein: recombinant; tags: GST; chain copies: 2; dsDNA, one strand shown
Method in brief: as §1

GST-NTL8 NAC domain = molecular target: T11, GST-NTL8 NAC domain (Arabidopsis thaliana, UniProt Q9XIN7 14-156); details: protein: recombinant; tags: GST; chain copies: 2; dsDNA, one strand shown
T11 sequence: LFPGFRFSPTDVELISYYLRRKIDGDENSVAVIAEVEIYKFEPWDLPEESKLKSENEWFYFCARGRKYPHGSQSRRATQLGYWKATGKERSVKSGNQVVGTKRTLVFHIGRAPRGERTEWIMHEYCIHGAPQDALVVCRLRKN
Method in brief: as §1

Sequence of GST-NTL6(1-168) (Q9SCK6 1-168): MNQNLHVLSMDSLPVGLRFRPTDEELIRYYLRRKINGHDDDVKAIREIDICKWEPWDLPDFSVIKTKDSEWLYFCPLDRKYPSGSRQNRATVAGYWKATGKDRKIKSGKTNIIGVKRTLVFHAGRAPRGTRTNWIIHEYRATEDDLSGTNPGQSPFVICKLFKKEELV
Sequence of GST-WRKY1(266-371) (Q9SI37 266-371): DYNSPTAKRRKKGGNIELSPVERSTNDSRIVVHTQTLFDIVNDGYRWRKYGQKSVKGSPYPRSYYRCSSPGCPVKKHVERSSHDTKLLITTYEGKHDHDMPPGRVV

Sequence	binding signal (GST-ANAC092(1-176)) [E-score]	binding signal (GST-ANAC019 NAC domain) [E-score]	binding signal (GST-ANAC055(1-171)) [E-score]	binding signal (GST-ATAF1 NAC domain) [E-score]	binding signal [1] [E-score]	binding signal (GST-NAP(1-166)) [E-score]	binding signal (GST-NST2(1-184)) [E-score]	binding signal (GST-SND1(1-203)) [E-score]	binding signal (GST-VND3 NAC domain) [E-score]	binding signal (GST-VND7 NAC domain) [E-score]	binding signal (GST-WRKY1(266-371)) [E-score]	binding signal (GST-NTL6(1-168)) [E-score]	binding signal (GST-NTL8 NAC domain) [E-score]
ACACGTCT	0.422	0.459	0.405	0.393	0.425	0.346	0.168	0.174	0.396	0.421	0.114	–	–
AGTCAACA	0.161	0.125	0.0844	0.152	0.0634	–	0.0624	0.19	0.13	0.0805	0.488	0.0859	0.0937
GCGTGTCA	0.331	0.231	0.195	0.193	0.408	0.186	0.0663	0.0867	0.0583	0.189	0.0865	–	–
ATTACTTC	0.31	0.168	0.223	0.176	0.34	–	0.267	0.347	0.208	0.14	0.097	0.415	0.406
TCACGTCA	0.429	0.38	0.354	0.321	0.429	0.329	0.188	0.343	0.322	0.367	0.292	–	–
CGTATACG	0.195	0.354	0.363	0.407	0.283	0.397	0.0918	0.0859	0.321	0.395	0.0731	–	–
ATACGTCA	0.412	0.251	0.267	0.345	0.435	0.373	0.183	0.298	0.337	0.322	0.196	–	–
GCAAGTCA	0.187	–	–	0.0771	0.301	–	0.0804	0.175	0.115	0.12	0.423	0.0738	–
GACGCAAC	0.438	0.294	0.293	0.282	0.457	0.37	0.295	0.325	0.295	0.259	0.0608	–	–
ATAACGTA	0.418	–	0.19	0.289	0.423	0.187	0.37	0.465	0.334	0.156	0.0761	0.119	–
ATGACGTG	0.458	0.311	0.366	0.317	0.463	0.36	0.258	0.326	0.366	0.322	0.0849	–	–
TAGCGTGA	0.441	0.209	0.114	0.17	0.454	–	0.228	0.42	0.242	0.191	0.0738	0.0555	–
GAGACGTA	0.194	0.432	0.395	0.411	0.331	0.396	0.236	0.322	0.418	0.413	0.0734	–	–
CACGTCAA	0.444	0.38	0.324	0.248	0.448	0.299	0.252	0.313	0.332	0.278	0.403	–	–
CGTGGTCA	0.128	0.189	0.0851	0.0537	0.195	–	–	0.0883	0.164	0.128	0.431	–	–
CACGTCAG	0.336	0.261	0.19	0.203	0.407	0.154	–	0.0864	0.127	0.214	0.081	–	–
AAGGAAAG	0.261	0.104	0.181	0.0767	0.186	–	0.239	0.262	0.0708	0.117	0.0652	0.398	0.467
ACAAGTCA	0.0976	–	–	–	0.276	0.146	0.0664	0.114	0.0796	0.0869	0.43	0.0563	0.0517
GTACGGCA	0.395	0.451	0.362	0.385	0.439	0.342	0.178	0.236	0.424	0.425	0.0953	–	–
AAAAGTCA	0.142	0.185	0.157	0.241	0.241	0.08	0.274	0.257	0.13	0.122	0.461	0.1	0.128
GACGTAAA	0.355	0.298	0.256	0.365	0.399	0.311	0.333	0.431	0.329	0.204	0.0785	–	–
CTTGCGTC	0.337	0.0715	0.0764	0.0507	0.402	0.21	0.106	0.162	0.0748	0.058	0.0999	–	–
CTTTCTTC	0.137	–	–	0.117	0.21	0.0839	0.0636	0.181	0.074	0.0647	0.156	0.295	0.41
ACACGTCA	0.484	0.436	0.402	0.382	0.487	0.431	0.316	0.352	0.395	0.447	0.251	–	–
GTTCCGTA	0.351	0.43	0.448	0.438	0.373	0.455	0.179	0.377	0.375	0.439	0.0936	–	–
GAAAGGAA	0.21	0.134	0.168	0.188	0.2	–	0.228	0.234	0.209	0.231	0.0968	0.32	0.422
AAGTAATA	0.31	–	0.215	0.207	0.327	0.14	0.274	0.294	0.216	0.136	0.074	0.428	0.211
AGATTGAC	0.135	–	0.0571	0.0846	0.15	–	0.0869	0.179	0.0944	0.0768	0.457	0.0646	–
CTACGTCA	0.0986	0.133	0.129	0.166	0.318	0.148	0.31	0.452	0.144	0.176	0.137	–	–
